Experimental data as given in PubChem BioAssay (EPA / NIEHS).
Where “and” joins values, the source holds several entries; their conditions need not be identical. Equal entries are not always repeated. Inconclusive results are not listed. Calls of active or inactive are those of the source. Rule for the calls, unless noted: active = hit-call score of the fitted dose curve at least 0.9, where 1 is the maximum; inactive = score below 0.9.

Tests used:
[1] = target: Androgen receptor (Homo sapiens) (UniProt P10275); test: ATG_AR_TRANS: Attagene TRANS-FACTORIAL HepG2 Assay for human Androgen Receptor (AR) (AID 2282973; active = hit-call score of the fitted dose curve at least 0.9, where 1 is the maximum); settings: HepG2 Attagene TRANS-FACTORIAL AR reporter transcription
Method in brief: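 Readout is reporter transcript abundance, quantified by fluorescent RT-PCR products separated on capillary electrophoresis. Human HepG2 liver cells carried transiently transfected NR-Gal4 chimera plus GAL4-UAS reporter constructs and were dosed for 24 h; activity scored upward versus DMSO.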

[2] = CEETOX_H295R_MTT_cell_viability: Viability Assessment in the CeeTox HT-H295R MTT Assay (AID 2283718);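 for AC50: curve fitted both ways so AC50 may mark viability loss or gain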
Method in brief: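 MTT reduction (0.5 mg/ml, 4 h at 37 C; absorbance at 570 and 650 nm) gave viability as background-corrected percent change versus controls. H295R cells had 48 h forskolin (10 uM) prestimulation, then 48 h chemical exposure at 0.1% DMSO.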

[3] = read-out: Secreted IgG (sIgG), gene 3500; test: BSK_BT_sIgG: BioMAP Diversity Plus: BT Assay for Secreted IgG (sIgG) Biomarker Activity (AID 2284226); settings: primary human B cells with PBMC
Method in brief: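 B cells co-cultured with PBMC were dosed with chemical and secreted IgG quantified by ELISA at 24 h. Activity was fitted in the positive direction relative to DMSO as negative control and baseline.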

[4] = read-out: Tumor necrosis factor (Homo sapiens) (UniProt P01375); test: BSK_BT_xTNFa: BioMAP Diversity Plus: BT Assay for Tumor necrosis factor alpha (TNF-alpha) Biomarker Activity (AID 2284230); settings: primary human B cells with PBMC
Method in brief: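 Read-out: Luminex xMAP quantitation of secreted TNF-alpha from a B cell/PBMC co-culture 24 h after compound addition. Signal analysed relative to DMSO vehicle, positive fitting direction.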

[5] = read-out: Vascular cell adhesion molecule 1 (VCAM1), VCAM1 (gene 7412); test: BSK_MyoF_VCAM1: BioMAP Diversity Plus: MyoF Assay for Vascular cell adhesion molecule 1 (VCAM1) Biomarker Activity (AID 2284231); settings: primary human lung fibroblasts
Method in brief: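 MyoF system, lung fibroblasts; 24 h post-dose; VCAM-1 by ELISA; gain-of-signal fit vs DMSO baseline.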

[6] = read-out: Collagen I, COL1A1 (gene 1277); test: BSK_MyoF_CollagenI: BioMAP Diversity Plus: MyoF Assay for Collagen I Biomarker Activity (AID 2284238); settings: primary human lung fibroblasts
Method in brief: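 ELISA readout of Collagen I after 24 h chemical treatment of primary human lung fibroblast cultures; gain of signal scored relative to DMSO vehicle baseline.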

[7] = read-out: Interleukin 17F (IL17F), IL17F (gene 112744); test: BSK_BT_xIL17F: BioMAP Diversity Plus: BT Assay for Interleukin 17F (IL17F) Biomarker Activity (AID 2284243); settings: primary human B cells with PBMC
Method in brief: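 Secreted IL-17F, read on LumineX xMAP beads, was taken as the endpoint. Cultures combined human B cells and peripheral blood mononuclear cells, sampled 24 hours after dosing, with DMSO serving as negative control.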

[8] = read-out: Actin alpha 1 (ACTA1), ACTA1 (gene 58); test: BSK_MyoF_ACTA1: BioMAP Diversity Plus: MyoF Assay for Actin alpha 1 (ACTA1) Biomarker Activity (AID 2284244); settings: primary human lung fibroblasts
Method in brief: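 Human lung fibroblasts (MyoF system) dosed with test chemical for 24 h; α-SMA measured by ELISA. Gain of signal fitted relative to DMSO negative control as baseline.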

[9] = read-out: Basic fibroblast growth factor (bFGF), FGF2 (gene 2247); test: BSK_MyoF_bFGF: BioMAP Diversity Plus: MyoF Assay for Basic fibroblast growth factor (bFGF) Biomarker Activity (AID 2284246); settings: primary human lung fibroblasts
Method in brief: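 Human lung fibroblasts were dosed with chemicals and bFGF was quantified by ELISA 24 h later. Activity was fitted in the gain-of-signal direction relative to DMSO as negative control and baseline. Parallel SRB total-protein staining tracked overt cytotoxicity.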

[10] = read-out: Interleukin-8 (IL8), CXCL8 (gene 3576); test: BSK_MyoF_IL8: BioMAP Diversity Plus: MyoF Assay for Interleukin-8 (IL8) Biomarker Activity (AID 2284261); settings: primary human lung fibroblasts
Method in brief: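 Lung fibroblasts (human primary) → chemical exposure → 24 h → IL-8 measured by ELISA. Signal increase scored versus DMSO control.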

Decorin, DCN (gene 1634) = test: BSK_MyoF_Decorin: BioMAP Diversity Plus: MyoF Assay for Decorin Biomarker Activity (AID 2284265); settings: primary human lung fibroblasts
Method in brief: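 ELISA readout of decorin, 24 h post-dosing; primary human lung fibroblast (MyoF) culture; gain-of-signal fit vs DMSO baseline.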

[11] = BSK_MyoF_SRB: Viability Assessment in the BioMAP Diversity Plus: MyoF Assay (AID 2284267); settings: primary human lung fibroblasts;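 note: total protein by SRB absorbance in parallel cultures as cytotoxicity measure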
Method in brief: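 Human lung fibroblasts dosed with chemical and assessed 24 h later for overt cytotoxicity in parallel cultures. Total protein quantified by sulforhodamine B staining (0.1% SRB after 10% TCA fixation), read at 560 nm, analysed in positive direction versus DMSO baseline.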

[12] = target: human Dopamine Transporter (DAT), SLC6A3 (gene 6531) (UniProt Q01959); test: NVS_TR_hDAT: NovaScreen (NVS) Transporter Assay for human Dopamine Transporter (DAT) (AID 2283374; active = hit-call score of the fitted dose curve at least 0.9, where 1 is the maximum;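 note: activity means loss of bound radioligand signal relative to DMSO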)
Method in brief: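 Test chemicals were first screened in duplicate at 25 uM, with actives retested as concentration series. Displacement of a specific radioligand from cell-free human dopamine transporter was measured after 1 h by filtration and scintillation counting.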

[13] = target: human Retinoic Acid Receptor beta (RARb), RARB (gene 5915) (UniProt P10826); test: ATG_RARb_TRANS: Attagene TRANS-FACTORIAL HepG2 Assay for human Retinoic Acid Receptor beta (AID 2283004; active = hit-call score of the fitted dose curve at least 0.9, where 1 is the maximum)
Method in brief: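 Readout is reporter mRNA induction: RNA reverse-transcribed, PCR-amplified, FAM-labelled, HpaI-cut and resolved by capillary electrophoresis. Transiently transfected HepG2 cells carrying exogenous NR–Gal4 chimeras were dosed for 24 h; activity fitted upward relative to DMSO.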

[14] = target: Retinoic acid receptor alpha (Homo sapiens) (UniProt P10276); test: ATG_RARa_TRANS: Attagene TRANS-FACTORIAL HepG2 Assay for human Retinoic Acid Receptor alpha (RARa) (AID 2283005; active = hit-call score of the fitted dose curve at least 0.9, where 1 is the maximum)
Method in brief: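 Reporter transcripts, measured by RT-PCR with fluorescent labeling and capillary electrophoresis after 24 h dosing, reflect activity of an exogenous human RARa–GAL4 fusion in transiently transfected HepG2. Fitted for increase relative to DMSO.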

[15] = target: human Retinoic Acid Receptor gamma (RARg), RARG (gene 5916) (UniProt P13631); test: ATG_RARg_TRANS: Attagene TRANS-FACTORIAL HepG2 Assay for human Retinoic Acid Receptor gamma (RARg) (AID 2283009; active = hit-call score of the fitted dose curve at least 0.9, where 1 is the maximum)
Method in brief: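 HepG2 cells transiently transfected with multiplexed reporter units expressing chimeric RARg-GAL4 and GAL4-UAS-driven reporters; 24 h compound exposure. Reporter mRNA quantified by RT-PCR with fluorescent labelling and capillary electrophoresis; gain-of-signal fitted relative to DMSO baseline.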

[16] = target: Retinoic acid receptor RXR-alpha (Homo sapiens) (UniProt P19793); test: OT_NURR1_NURR1RXRa_0480: Odyssey Thera (OT) 8-hour HEK293T Protein Complementation Assay for Nurr1/retinoid X receptor (RXR) (AID 2283385; active = hit-call score of the fitted dose curve at least 0.9, where 1 is the maximum)
Method in brief: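 HEK293T cells expressing Nurr1 and RXRα fused to reporter fragments were dosed with compound for 8 hours. Complex formation was read as fluorescence intensity and analysed as gain of signal against DMSO as baseline.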

[17] = target: Retinoic acid receptor RXR-alpha (Homo sapiens) (UniProt P19793); test: OT_NURR1_NURR1RXRa_1440: Odyssey Thera (OT) 24-hour HEK293T Protein Complementation Assay for Nurr1/retinoid X receptor (RXR) (AID 2283386; active = hit-call score of the fitted dose curve at least 0.9, where 1 is the maximum)
Method in brief: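 HEK293T cells were dosed with compound and read 24 h later by fluorescence intensity in a protein-fragment complementation format, where Nurr1–RXRα interaction reconstitutes a split reporter. Activity was fitted as gain of signal relative to DMSO baseline.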

[18] = target: Estrogen receptor beta (Homo sapiens) (UniProt Q92731); test: OT_ER_ERbERb_0480: Odyssey Thera (OT) 8-hour HEK293T Protein-Complementation Assay for Estrogen Receptor-beta/-beta Homodimer (AID 2283357; active = hit-call score of the fitted dose curve at least 0.9, where 1 is the maximum;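 note: active means signal gain over DMSO baseline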)
Method in brief: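 Cells (HEK293T, stable ER-beta LBD PCA pair) are treated 8 hours, fixed and Draq5-stained; signal is fluorescence intensity increase relative to vehicle, fitted in the gain direction.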

[19] = target: Nuclear receptor subfamily 1 group I member 2 (Homo sapiens) (UniProt O75469); test: NVS_NR_hPXR: NovaScreen (NVS) Nuclear Receptor Binding Assay for human Pregnane X Receptor (PXR) (AID 2283365; active = hit-call score of the fitted dose curve at least 0.9, where 1 is the maximum;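 note: a drop in FRET signal versus DMSO baseline means the compound binds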)
Method in brief: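 TR-FRET signal read at 2 h in a cell-free human PXR binding format. DMSO served as negative control and baseline; activity scored as signal loss. Single-concentration duplicate screen (25 uM), then concentration-response follow-up.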

Measured: AC50

Chain of human Retinoic Acid Receptor beta (RARb), RARB (gene 5915) (P10826 whole entry, looked up, the tested form may be a part): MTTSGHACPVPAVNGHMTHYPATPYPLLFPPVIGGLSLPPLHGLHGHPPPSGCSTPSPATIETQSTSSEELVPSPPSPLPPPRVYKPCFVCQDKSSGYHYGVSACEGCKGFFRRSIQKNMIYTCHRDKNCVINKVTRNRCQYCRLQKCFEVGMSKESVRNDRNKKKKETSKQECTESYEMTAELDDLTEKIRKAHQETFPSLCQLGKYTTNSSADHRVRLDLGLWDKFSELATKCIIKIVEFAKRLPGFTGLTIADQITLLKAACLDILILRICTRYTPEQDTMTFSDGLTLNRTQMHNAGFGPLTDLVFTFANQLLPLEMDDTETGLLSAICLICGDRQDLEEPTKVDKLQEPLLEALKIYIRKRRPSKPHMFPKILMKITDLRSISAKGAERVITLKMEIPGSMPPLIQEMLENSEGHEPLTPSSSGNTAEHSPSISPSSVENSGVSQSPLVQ
Chain of Retinoic acid receptor alpha (Homo sapiens) (P10276 whole entry, looked up, the tested form may be a part): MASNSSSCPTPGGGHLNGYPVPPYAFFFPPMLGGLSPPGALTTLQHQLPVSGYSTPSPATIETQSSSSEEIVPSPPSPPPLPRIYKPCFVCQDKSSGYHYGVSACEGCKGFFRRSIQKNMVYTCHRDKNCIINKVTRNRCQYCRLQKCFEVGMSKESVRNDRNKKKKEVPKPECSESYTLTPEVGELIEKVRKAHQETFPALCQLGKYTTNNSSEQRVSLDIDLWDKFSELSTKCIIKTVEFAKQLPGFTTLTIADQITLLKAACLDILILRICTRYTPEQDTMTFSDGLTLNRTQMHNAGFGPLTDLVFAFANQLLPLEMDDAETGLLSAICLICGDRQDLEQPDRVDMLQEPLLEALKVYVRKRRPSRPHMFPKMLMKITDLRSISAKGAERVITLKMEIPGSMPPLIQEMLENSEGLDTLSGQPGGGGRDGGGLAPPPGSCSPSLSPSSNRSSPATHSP
Chain of human Retinoic Acid Receptor gamma (RARg), RARG (gene 5916) (P13631 whole entry, looked up, the tested form may be a part): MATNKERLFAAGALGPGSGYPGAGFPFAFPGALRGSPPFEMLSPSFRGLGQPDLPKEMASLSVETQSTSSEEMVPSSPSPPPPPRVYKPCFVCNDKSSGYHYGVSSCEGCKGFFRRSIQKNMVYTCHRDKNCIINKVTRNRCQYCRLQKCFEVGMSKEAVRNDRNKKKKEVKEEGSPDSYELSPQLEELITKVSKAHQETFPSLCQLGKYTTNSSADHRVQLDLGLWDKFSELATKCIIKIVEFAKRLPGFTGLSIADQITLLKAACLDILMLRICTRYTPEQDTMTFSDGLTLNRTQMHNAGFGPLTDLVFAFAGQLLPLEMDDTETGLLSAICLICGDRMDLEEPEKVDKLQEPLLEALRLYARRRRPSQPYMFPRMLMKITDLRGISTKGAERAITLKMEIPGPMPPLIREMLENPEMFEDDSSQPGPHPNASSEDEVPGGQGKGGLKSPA
Chain of human Dopamine Transporter (DAT), SLC6A3 (gene 6531) (Q01959 whole entry, looked up): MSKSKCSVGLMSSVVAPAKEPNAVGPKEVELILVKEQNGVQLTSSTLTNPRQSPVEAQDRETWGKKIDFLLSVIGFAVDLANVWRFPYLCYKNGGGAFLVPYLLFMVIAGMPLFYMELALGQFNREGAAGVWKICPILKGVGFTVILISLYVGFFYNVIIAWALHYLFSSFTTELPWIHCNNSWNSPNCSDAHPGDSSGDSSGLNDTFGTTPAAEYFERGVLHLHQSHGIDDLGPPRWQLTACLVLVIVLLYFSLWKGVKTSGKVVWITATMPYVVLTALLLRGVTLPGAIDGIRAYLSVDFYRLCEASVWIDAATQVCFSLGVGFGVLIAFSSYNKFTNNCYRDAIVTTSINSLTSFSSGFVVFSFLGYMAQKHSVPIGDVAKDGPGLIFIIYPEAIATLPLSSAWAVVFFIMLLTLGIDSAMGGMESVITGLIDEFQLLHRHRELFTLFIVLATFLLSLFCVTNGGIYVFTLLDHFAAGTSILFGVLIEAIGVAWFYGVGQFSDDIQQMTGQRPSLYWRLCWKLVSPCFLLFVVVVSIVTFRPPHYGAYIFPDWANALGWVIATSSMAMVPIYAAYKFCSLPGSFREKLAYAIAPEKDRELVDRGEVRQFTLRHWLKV
Chain of Estrogen receptor beta (Homo sapiens) (Q92731 whole entry, looked up, the tested form may be a part): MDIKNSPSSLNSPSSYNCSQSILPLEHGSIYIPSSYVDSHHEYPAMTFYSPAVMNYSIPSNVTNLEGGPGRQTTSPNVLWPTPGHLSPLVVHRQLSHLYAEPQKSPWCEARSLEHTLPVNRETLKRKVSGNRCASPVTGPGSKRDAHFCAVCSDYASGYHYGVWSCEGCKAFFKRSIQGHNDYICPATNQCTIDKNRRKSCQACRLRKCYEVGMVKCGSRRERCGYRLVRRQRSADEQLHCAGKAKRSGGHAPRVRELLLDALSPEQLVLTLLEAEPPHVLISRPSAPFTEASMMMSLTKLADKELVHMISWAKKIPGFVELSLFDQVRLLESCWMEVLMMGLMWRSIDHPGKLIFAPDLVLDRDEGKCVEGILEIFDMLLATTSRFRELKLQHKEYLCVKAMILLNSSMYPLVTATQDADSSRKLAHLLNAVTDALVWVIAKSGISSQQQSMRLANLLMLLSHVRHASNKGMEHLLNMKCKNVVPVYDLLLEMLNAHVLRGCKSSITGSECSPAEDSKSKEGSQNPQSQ
Chain of Tumor necrosis factor (Homo sapiens) (P01375 whole entry, looked up): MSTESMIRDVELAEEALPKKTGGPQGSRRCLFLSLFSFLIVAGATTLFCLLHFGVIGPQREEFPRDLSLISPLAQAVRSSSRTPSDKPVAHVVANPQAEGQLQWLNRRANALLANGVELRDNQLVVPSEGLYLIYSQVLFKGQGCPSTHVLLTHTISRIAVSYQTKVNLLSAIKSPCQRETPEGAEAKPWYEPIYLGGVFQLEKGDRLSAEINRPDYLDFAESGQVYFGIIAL
Chain of Retinoic acid receptor RXR-alpha (Homo sapiens) (P19793 whole entry, looked up, the tested form may be a part): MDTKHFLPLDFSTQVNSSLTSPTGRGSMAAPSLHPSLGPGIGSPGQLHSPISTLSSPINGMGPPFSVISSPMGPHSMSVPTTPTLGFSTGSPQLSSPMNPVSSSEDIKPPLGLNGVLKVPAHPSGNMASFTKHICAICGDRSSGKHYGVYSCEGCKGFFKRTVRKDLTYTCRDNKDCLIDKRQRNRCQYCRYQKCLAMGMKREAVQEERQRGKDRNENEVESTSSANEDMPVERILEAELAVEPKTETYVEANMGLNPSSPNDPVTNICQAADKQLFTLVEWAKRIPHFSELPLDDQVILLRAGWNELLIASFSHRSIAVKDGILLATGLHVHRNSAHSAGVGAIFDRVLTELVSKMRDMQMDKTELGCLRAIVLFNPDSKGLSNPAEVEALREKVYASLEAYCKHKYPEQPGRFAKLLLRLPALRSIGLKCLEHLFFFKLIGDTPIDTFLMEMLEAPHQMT
Chain of Androgen receptor (Homo sapiens) (P10275 whole entry, looked up, the tested form may be a part): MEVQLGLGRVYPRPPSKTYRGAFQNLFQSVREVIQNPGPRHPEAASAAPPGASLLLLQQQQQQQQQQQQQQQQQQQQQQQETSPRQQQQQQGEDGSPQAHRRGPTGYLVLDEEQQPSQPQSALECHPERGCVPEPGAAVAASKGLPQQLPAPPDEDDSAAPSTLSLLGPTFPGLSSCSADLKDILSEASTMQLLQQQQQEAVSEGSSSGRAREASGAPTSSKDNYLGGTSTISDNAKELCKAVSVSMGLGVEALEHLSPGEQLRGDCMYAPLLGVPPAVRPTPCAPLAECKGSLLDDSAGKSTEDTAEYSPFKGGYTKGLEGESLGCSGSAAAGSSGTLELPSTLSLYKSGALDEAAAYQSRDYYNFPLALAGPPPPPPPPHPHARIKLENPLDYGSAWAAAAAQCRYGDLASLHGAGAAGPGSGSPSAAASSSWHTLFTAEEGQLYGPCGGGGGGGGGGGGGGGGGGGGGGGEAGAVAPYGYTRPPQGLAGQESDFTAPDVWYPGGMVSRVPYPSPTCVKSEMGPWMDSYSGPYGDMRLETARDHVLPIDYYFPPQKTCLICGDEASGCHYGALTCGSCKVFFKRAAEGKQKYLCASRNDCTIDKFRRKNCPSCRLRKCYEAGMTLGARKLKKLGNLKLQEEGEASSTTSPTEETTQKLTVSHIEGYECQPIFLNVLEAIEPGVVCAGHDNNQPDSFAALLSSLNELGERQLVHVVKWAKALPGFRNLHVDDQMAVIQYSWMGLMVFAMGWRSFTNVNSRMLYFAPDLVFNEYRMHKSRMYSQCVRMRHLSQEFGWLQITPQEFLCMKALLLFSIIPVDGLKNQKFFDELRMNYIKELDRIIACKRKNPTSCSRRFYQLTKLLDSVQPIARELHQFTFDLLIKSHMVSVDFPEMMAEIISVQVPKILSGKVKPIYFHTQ
Chain of Nuclear receptor subfamily 1 group I member 2 (Homo sapiens) (O75469 whole entry, looked up): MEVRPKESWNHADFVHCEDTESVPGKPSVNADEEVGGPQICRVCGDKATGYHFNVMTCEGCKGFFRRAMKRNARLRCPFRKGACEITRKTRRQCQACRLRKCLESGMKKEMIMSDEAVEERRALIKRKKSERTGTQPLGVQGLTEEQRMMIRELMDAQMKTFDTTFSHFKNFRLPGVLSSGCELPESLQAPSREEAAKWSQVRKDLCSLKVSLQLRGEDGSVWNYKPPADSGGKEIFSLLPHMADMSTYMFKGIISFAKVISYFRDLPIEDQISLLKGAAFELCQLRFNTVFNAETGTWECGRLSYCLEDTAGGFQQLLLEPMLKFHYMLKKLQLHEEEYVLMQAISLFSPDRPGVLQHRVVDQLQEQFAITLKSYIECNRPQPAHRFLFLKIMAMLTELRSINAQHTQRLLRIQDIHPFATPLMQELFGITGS

CNC(=O)Oc1cc(C)c(SC)c(C)c1
inactive: [1] | [2] | [5] | [6] | [8] | [9] | [10] | Decorin, DCN (gene 1634) | [11]
active: [3] 10.6 µM | [4] 29.7 µM | [7] 20 µM

Clc1ccc(-c2ccccc2)cc1
inactive: [12] | [3] | [4] | [5] | [6] | [7] | [8] | [9] | [10] | Decorin, DCN (gene 1634) | [11]

CCC(C)c1cc([N+](=O)[O-])cc([N+](=O)[O-])c1OC(=O)C=C(C)C (stereo unspecified)
active: [3] 20 µM | [4] 30.8 µM | [5] 3.66 µM | [6] 4.1 µM | [7] 29.3 µM | [8] 5.45 µM | [9] 32.6 µM | [10] 36.9 µM | Decorin, DCN (gene 1634) 20 µM | [11] 20.8 µM

O=c1[nH]c(Cl)c(Cl)cc1Cl
inactive: [1] | [3] | [4] | [5] | [6] | [7] | [8] | [9] | [10] | Decorin, DCN (gene 1634) | [11]

N#Cc1cc(I)c(O)c(I)c1
inactive: [13] | [14] | [15]

COC(C)(C)CCC[C@H](C)C/C=C/C(C)=C/C(=O)OC(C)C
inactive: [1] | [6] | [9] | [10] | Decorin, DCN (gene 1634) | [11]
active: [3] 13.4 µM | [4] 32.5 µM | [5] 27.1 µM | [7] 24.4 µM | [8] 30.9 µM

Nc1c(Cl)c(Cl)c(Cl)c(Cl)c1Cl
inactive: [1] | [13] | [14] | [15]

CCOP(=O)(OCC)Oc1ccc([N+](=O)[O-])cc1
inactive: [16] | [17] | [2]

CC1(C)[C@H](C(=O)O[C@H](C#N)c2cccc(Oc3ccccc3)c2)[C@@H]1C=C(Br)Br
active: [12] 7.41 µM | [3] 23.2 µM and 29.8 µM | [7] 28.7 µM and 20 µM
not listed: [2] | [13] | [14] | [15] | [17] | [19]
inactive: all other assays above

O=c1c2ccccc2c(=O)c2c1cc(Cl)c1[nH]c3c([nH]c12)c(Cl)cc1c(=O)c2ccccc2c(=O)c13
inactive: [3] | [4] | [5] | [6] | [7] | [8] | [9] | [10] | Decorin, DCN (gene 1634) | [11]

Oc1cc(Cl)ccc1Cl
not listed: [1] | [12] | [14] | [16] | [18] | [19]
inactive: all other assays above

CCc1cc(C)cc(CC)c1-c1c(OC(=O)C(C)(C)C)n2n(c1=O)CCOCC2
active: [8] 20 µM
inactive: [3] | [4] | [5] | [6] | [7] | [9] | [10] | Decorin, DCN (gene 1634) | [11]

CN1C(=O)CCS(=O)(=O)C1c1ccc(Cl)cc1 (stereo unspecified)
inactive: [13] | [15]

C[C@]12CC[C@H](O)C[C@H]1CC[C@@H]1[C@@H]2C[C@@H](O)[C@]2(C)[C@@H](C3=CC(=O)OC3)CC[C@]12O
active: [12] 40.9 µM | [2] 2.57 µM
inactive: [1]

CC(C)(Cl)Cl
inactive: [16] | [17]

CNC(=N[N+](=O)[O-])NCC1CCOC1 (stereo unspecified)
inactive: [18] | [16] | [17]

O=S(=O)(O)OOS(=O)(=O)O
inactive: [18] | [16]

O=[N+]([O-])O
inactive: [15] | [16] | [17]

CCOC(=O)NC(=S)Nc1ccccc1NC(=S)NC(=O)OCC
active: [19] 6.55 µM
inactive: [13] | [18]

O=C(O)CCCc1ccc(N(CCCl)CCCl)cc1
active: [3] 3.48 µM and 5.7 µM | [4] 23.6 µM and 20 µM | [5] 24.4 µM and 30.1 µM | [7] 20 µM and 15.2 µM
inactive: [6] | [8] | [9] | [10] | Decorin, DCN (gene 1634) | [11]

O=C(CCl)c1ccccc1
inactive: [13] | [14] | [15] | [16]
active: [17] 11.6 µM
